The supplement of paper PMC6992640
± gives the standard deviation of the averaged measurements.

How the values were obtained:
Test in all cases: cell viability (% of vehicle); higher = less cytotoxic
Details in all cases: 10 µM; 72 h
HCI01 = system: HCI01 (cells of a triple-negative basal-like breast cancer xenograft)
HCI03 = system: HCI03 (cells of an ER-positive luminal breast cancer xenograft)
HCI09 = system: HCI09 (cells of a triple-negative luminal androgen receptor type breast cancer xenograft)
HCI11 = system: HCI11 (cells of an ER-positive luminal breast cancer xenograft)
HCI13 = system: HCI13 (cells of an ER-positive luminal breast cancer xenograft)
HCI16 = system: HCI16 (cells of a triple-negative basal-like breast cancer xenograft)
UCD52 = system: UCD52 (cells of a triple-negative basal-like breast cancer xenograft)
WHIM2 = system: WHIM2 (cells of a triple-negative basal-like breast cancer xenograft)
WHIM30 = system: WHIM30 (cells of a triple-negative basal-like breast cancer xenograft)
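Further: PDX cells carrying CMV promoter-driven luciferase, viability read as total photon flux per second by IVIS imaging following D-luciferin, vehicle control 0.1% DMSO.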

Compound | cell viability (HCI01) | cell viability (HCI03) | cell viability (HCI09) | cell viability (HCI11) | cell viability (HCI13) | cell viability (HCI16) | cell viability (UCD52) | cell viability (WHIM2) | cell viability (WHIM30)
CC(=O)NCC1CN(c2ccc(N3CCOCC3)c(F)c2)C(=O)O1 (configuration not stated) [Linezolid] | 99.5 ± 2.9 | 108 | 93.8 ± 5.2 | 103 | 98.1 ± 3 | 110 | 81 ± 12 | 80.7 ± 1.3 | 137 ± 14
COCCc1ccc(OCC(O)CNC(C)C)cc1.COCCc1ccc(OCC(O)CNC(C)C)cc1.O=C(O)C(O)C(O)C(=O)O (configuration not stated) [Metoprolol Tartrate] | 126 ± 15 | 111 | 112 ± 13 | 95 | 81.4 ± 14 | 112 | 88.1 ± 13 | 94.4 ± 13 | 107 ± 2.7
CC(=O)O.CC(=O)O.CCC(C)CC(C)CCCCCCCCC(=O)NC1CC(O)C(NCCN)NC(=O)C2C(O)CCN2C(=O)C(C(O)CCN)NC(=O)C(C(O)C(O)c2ccc(O)cc2)NC(=O)C2CC(O)CN2C(=O)C(C(C)O)NC1=O (configuration not stated) [Caspofungin Acetate] | 58.7 ± 28 | 115 | 84.5 ± 9.6 | 84.4 | 88 ± 5.7 | 115 | 71.4 ± 2.7 | 94.1 ± 40 | 119 ± 2.4
C=C1CCC(O)CC1=CC=C1CCCC2(C)C1CCC2C(C)C=CC(C)C(C)C (configuration not stated) [Vitamin D2 (Ergocalciferol)] | 118 ± 26 | 101 | 61.9 ± 14 | 95.2 | 58.8 ± 16 | 77.9 | 65.5 ± 2.4 | 40.7 ± 13 | 89.1 ± 10
CCN(CC)CCOC(=O)c1ccc(N)cc1 [Procaine] | 99.4 ± 4.1 | 122 | 105 ± 23 | 87 | 96.765 ± 0.018 | 102 | 88.1 ± 3.5 | 97.3 ± 23 | 95.2 ± 24
CCCN1CCCCC1C(=O)Nc1c(C)cccc1C.Cl.O (configuration not stated) [Ropivacaine hydrochloride monohydrate] | 86.9 ± 16 | 116 | 105 ± 16 | 96.1 | 110.3 ± 0.64 | 117 | 96.2 ± 12 | 90.8 ± 14 | 100 ± 9.1
CN1CC(=O)N2[C@H](c3ccc4c(c3)OCO4)c3[nH]c4ccccc4c3C[C@@H]2C1=O [Tadalafil] | 108 ± 1.5 | 150 | 90 ± 22 | 141 | 95.7 ± 3.2 | 88.4 | 96.7 ± 12 | 112 ± 3 | 105 ± 16
CCC1OC(=O)CC(O)C(C)C(OC2OC(C)C(O)C(N(C)C)C2O)C(CCN2CC(C)CC(C)C2)CC(C)C(=O)C=CC(C)=CC1COC1OC(C)C(O)C(OC)C1OC (configuration not stated) [Tilmicosin] | 89.4 ± 32 | 116 | 82 ± 4.8 | 80.9 | 99.5 ± 6.4 | 102 | 77.7 ± 9.9 | 84.1 ± 3.9 | 97 ± 10
COc1cc(C2c3cc4c(cc3C(OC3OC5COC(c6cccs6)OC5C(O)C3O)C3COC(=O)C23)OCO4)cc(OC)c1O (configuration not stated) [Teniposide] | 104 ± 2.6 | 112 | 105 ± 36 | 111 | 134 ± 40 | 118 | 111 ± 1.8 | 87.3 ± 23 | 96.6 ± 4.3
Cc1ccc(C2OC(CO)C(O)C(O)C2O)cc1Cc1ccc(-c2ccc(F)cc2)s1 (configuration not stated) [Canagliflozin] | 114 ± 6.5 | 150 | 55.8 ± 27 | 108 | 77.3 ± 21 | 124 | 76 ± 9.2 | 65.5 ± 51 | 110 ± 5.9
NCCC(O)C(=O)NC1CC(N)C(OC2OC(CN)C(O)C(O)C2O)C(O)C1OC1OC(CO)C(O)C(N)C1O (configuration not stated) [Amikacin] | 93.2 ± 16 | 144 | 105 ± 22 | 95.3 | 106 ± 16 | 114 | 103 ± 11 | 86.1 ± 8.6 | 117 ± 2.6
CCC1C(O)C2C3CCC(C(C)CCC(=O)O)C3(C)CCC2C2(C)CCC(O)CC12 (configuration not stated) [Obeticholic Acid] | 137 ± 53 | 149 | 77.56 ± 0.36 | 112 | 81.8 ± 14 | 145 | 98.9 ± 10 | 120 ± 1.9 | 151 ± 2.4
Nc1ncnc2c1ncn2C1OC(CO)C(O)C1O (configuration not stated) [Adenosine] | 99.7 ± 3.6 | 123 | 90.4 ± 15 | 96.9 | 66.2 ± 4.5 | 97.7 | 95.7 ± 3.5 | 121 ± 34 | 124 ± 16
C=CC[N+]1(C2CC3C4CCC5CC(O)C(N6CCOCC6)CC5(C)C4CCC3(C)C2OC(C)=O)CCCC1.[Br-] (configuration not stated) [Rocuronium Bromide] | 100 ± 8.3 | 133 | 103 ± 3.9 | 102 | 115 ± 7.2 | 80.4 | 118 ± 8 | 99.8 ± 22 | 119 ± 7.7
CCOC(=O)C1=C[C@]2(CC)CCCN3CCc4c(n1c1ccccc41)[C@@H]32 [Vinpocetine] | 107 ± 21 | 108 | 94.4 ± 14 | 106 | 88.5 ± 11 | 112 | 110 ± 9 | 93.4 ± 7.8 | 125 ± 11
CCCCOc1cc(C(=O)NCCN(CC)CC)c2ccccc2n1.Cl [Dibucaine (Cinchocaine) HCl] | 124 ± 13 | 154 | 92.3 ± 9.3 | 103 | 116 ± 5.1 | 101 | 68 ± 3.4 | 96.4 ± 5.9 | 109 ± 4.7
CC(O)C1C(=O)N2C(C(=O)OCOC(=O)C(C)(C)C)=C(SC3CN(C4=NCCS4)C3)C(C)C12 (configuration not stated) [Tebipenempivoxil] | 130 ± 21 | 110 | 142 ± 85 | 115 | 101 ± 34 | 89.7 | 97.2 ± 11 | 112 ± 53 | 133 ± 17
CS(=O)(=O)O.Cc1ccc(NC(=O)c2ccc(CN3CCN(C)CC3)cc2)cc1Nc1nccc(-c2cccnc2)n1 [Imatinib Mesylate (STI571)] | 157 ± 24 | 86.7 | 67.7 ± 12 | 69.7 | 91.3 ± 11 | 99 | 67.8 ± 1.8 | 88.9 ± 6.2 | 114 ± 18
